# Where “and” joins values, the source holds several entries; their conditions need not be identical. Equal entries are not always repeated. Results filed as inconclusive are left out. A call without a number means that no potency is given here. Unmarked numbers belong to inactive results. Calls of active or inactive are those of the source. The call rests on the fitted dose curve; in most records, active means well fitted cell-killing curve with a large enough effect; inconclusive means small, poorly fitted or top-dose-only effect; inactive means no such curve, though single readings can be large or run the other way.
# Test: qHTS of pediatric cancer cell lines to identify multiple opportunities for drug repurposing: Primary screen for SK-N-SH cells (AID 1347098); further: nearly all actives have a fitted effect of over 65% in size
# Details: SK-N-SH viability, CellTiter-Glo luminescence, 48 h; series mostly up to 57 µM; activity change, negative = cytotoxic: at the top concentration
# Excerpt: Drug repurposing or repositioning has been offered as a strategy for drug development in oncology programs. This approach has special potential for childhood cancers and other rare or orphan diseases, where the expected return on new drug development has been a disincentive to pharmaceuticals.
# In this project we exploit the poly-pharmacology of drugs to discover new indications via phenotypic screening of a panel of 19 well-characterized cell lines derived from solid tumors seen in children and adolescents. The goal is to identify approved drugs with previously unrecognized anticancer properties that has the potential to reveal new mechanisms and biological processes involved in carcinogenesis or drug resistance. We employed a titration-based paradigm (quantitative high-throughput screening or qHTS), where all compounds were tested at multiple concentrations for their effect on cell viability. Concentration-response curves (CRCs) were derived directly from the primary screen, and both potency and efficacy values were used to identify compounds with robust bioactivity profiles. We screened the NIH Chemical Genomics Center (NCGC) Pharmaceutical Collection (NPC) and Mechanism Interrogation Plate (MIPE) small molecule collections of approved and investigational compounds against these cell lines; and measured metabolically active cells after 48 hours of compound treatment as a proxy for cell viability.
# Assay Submitter: Nathalia J. Martinez, National Center for Advancing Translational Sciences, National Institutes of Health, Rockville, MD, USA; email: natalia.martinez@nih.gov
# [1] Shen, M et al. Quantitative high-throughput phenotypic screening of pediatric cancer cell lines identifies multiple opportunities for drug repurposing. Oncotarget 2017 Dec 19;9(4):4758-4772. PMID 29435139.
# The cells were obtained from University of North Carolina (UNC), Pediatric Preclinical Testing Program (PPT), and Coriell Institute (CI).
# qHTS cell viability assay:
# Cells were assayed in growth media at a density of 500-1,000 cells/well. Five microliters of cells were dispensed into 1,536-well, white, solid-bottom, TC-treated plates (Greiner Bio One) using a multidrop dispenser and incubated at 37 degrees C, 5% CO2, under a humidified atmosphere for 5 hours. Twenty-three nanoliters of compounds and controls (neutral control DMSO or positive control bortezomib at final concentration of 2.3 µM) were subsequently transferred by Kalypsys pintool. For primary screens, the MIPE collection was tested at 11-point dilutions (final concentrations range from 0.78 nM to 46 µM) and the NPC collection at 8-point dilutions (final concentrations range from 0.59 nM to 46 µM). Compounds tested in follow-up screens were assayed at 11-point dilutions. Cells were incubated for 48 hours, followed by addition of 3 µL of CellTiter-Glo (Promega). After a 15 min incubation at room temperature, samples were analyzed for luminescence intensity using a ViewLux High-throughput CCD imager equipped with clear filters.
# Potency means the concentration at half of the fitted maximal effect.
Compound,Potency,"activity change, negative = cytotoxic"
CCCc1cc(C(N)=S)ccn1,inactive,
NC(=O)c1cccc(N)c1,,4.01%
CC(C)OC(=O)C(C(=O)OC(C)C)=C1SC=CS1,inactive,
CCn1cc(C(=O)O)c(=O)c2cc(F)c(N3CCNCC3)nc21,inactive,
O=NN(CCCl)C(=O)NC1CCCCC1,inactive,
NC1(c2ccc(-c3nc4ccn5c(=O)[nH]nc5c4cc3-c3ccccc3)cc2)CCC1,19.2 µM (active) and 17.2 µM (active),
CCN[C@H]1C[C@H](C)S(=O)(=O)c2sc(S(N)(=O)=O)cc21,inactive,
CC1=C(C(=O)O)N2C(=O)[C@@H](NC(=O)C(N)c3ccccc3)[C@H]2SC1 (stereo not given in full),,28%
COC(=O)Nc1nc2ccc(S(=O)c3ccccc3)cc2[nH]1 (stereo not given),1.54 µM (active) and 19.2 µM (active),
Nc1[nH]c(=O)ncc1F,,-11.9%
O=c1oc2c(O)c(O)cc3c(=O)oc4c(O)c(O)cc1c4c23,inactive,
CC1=CC(=O)c2ccccc2C1=O,21.7 µM (active),
CN(C)CCc1c[nH]c2ccc(C[C@H]3COC(=O)N3)cc12,inactive,
Cc1onc(-c2ccccc2Cl)c1C(=O)N[C@@H]1C(=O)N2[C@@H]1SC(C)(C)[C@@H]2C(=O)O,inactive,
CCCOc1ccc(C(=O)OCCN(CC)CC)cc1N,inactive,
N=C(N)c1ccc(OCCCCCOc2ccc(C(=N)N)cc2)cc1,9.61 µM (active),
COc1nc(N)nc2c1ncn2[C@@H]1O[C@H](CO)[C@@H](O)[C@@H]1O,inactive,
CC(C)C1CCC(C(=O)N[C@H](Cc2ccccc2)C(=O)O)CC1 (stereo not given in full),inactive,
CCC(=O)O[C@]1(C(=O)CCl)[C@@H](C)C[C@H]2[C@@H]3CCC4=CC(=O)C=C[C@]4(C)[C@@]3(F)[C@@H](O)C[C@@]21C,inactive,
CCOCC(O)COc1ccc(NC(=O)CC[S+](C)C)cc1 (stereo not given),inactive,

Compound,Potency,"activity change, negative = cytotoxic"
CCOC(=O)c1ccc(C#Cc2ccc3c(c2)C(C)(C)CCS3)nc1,,19.4%
COc1ccccc1OCC(O)COC(N)=O (stereo not given),inactive,
Nc1ccc(S(=O)(=O)Nc2ccccn2)cc1,inactive,
C1CCC(C(CC2CCCCN2)C2CCCCC2)CC1 (stereo not given),15.4 µM (active),
CC(=O)[C@H]1CC[C@H]2[C@@H]3CCC4=CC(=O)CC[C@]4(C)[C@H]3CC[C@]12C,12.1 µM (active),
Cc1nnc(C(=O)NC(C)(C)c2nc(C(=O)NCc3ccc(F)cc3)c(O)c(=O)n2C)o1,inactive,
C[C@]12C=CC(=O)C=C1CC[C@@H]1[C@@H]2C(=O)C[C@@]2(C)[C@H]1CC[C@]2(O)C(=O)CO,inactive,
Clc1ccccc1CN1CCc2sccc2C1,,-19.1%
CCN1CCCC1CNC(=O)c1cc(S(N)(=O)=O)ccc1OC (stereo not given),,-2.05%
NCCCC(O)(P(=O)(O)O)P(=O)(O)O,inactive,
CN(C)CCc1c[nH]c2ccc(CS(=O)(=O)N3CCCC3)cc12,,0.29%
CO[C@@]12[C@H](COC(N)=O)C3=C(C(=O)C(C)=C(N)C3=O)N1C[C@@H]1N[C@@H]12,1.72 µM (active) and 8.57 µM (active),
CCOC(=O)c1ccc(OC(=O)CCCCCN=C(N)N)cc1,inactive,
COC(c1ccccc1)(c1ccccc1)[C@H](Oc1nc(C)cc(C)n1)C(=O)O,inactive,
Cc1cccc(Nc2ccncc2S(=O)(=O)NC(=O)NC(C)C)c1,inactive,
Cc1c(-c2ccc(O)cc2)n(Cc2ccc(OCCN3CCCCCC3)cc2)c2ccc(O)cc12,,18.9%
Oc1c(Cl)cc(Cl)c2cccnc12,3.86 µM (active) and 30.4 µM (active),
Cn1c(=O)c2c(ncn2CC(O)CO)n(C)c1=O (stereo not given),inactive,
CC[C@H](NC(C)C)[C@H](O)c1ccc(O)c2[nH]c(=O)ccc12,inactive,
COc1cc2nc(N3CCCN(C)CC3)nc(NC3CCN(Cc4ccccc4)CC3)c2cc1OC,9.61 µM (active),

# From PubChem BioAssay (NCATS)
